# Measured values: PubChem BioAssay (NCI)
# Where “and” joins values, the source holds several entries; their conditions need not be identical. Equal entries are not always repeated. About 83,000 compounds went through this panel and 20% of them were active in at least one assay; those are over-represented in the sample as a whole.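 Single-concentration screen, 48 h exposure, 96-well plates. Endpoint: percent growth. Below 10 = active.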 More than one record can exist for a structure, and the calls need not agree. Calls of active or inactive are those of the source.
# What was measured:
# Assay in all cases: NCI-60 one-dose screen, 48 h (100 = growth as untreated, 0 = no growth, -100 = all killed)
# Conditions in all cases: 10 µM unless noted
# HCT-15 colon = test system: HCT-15 colon
# SNB-75 CNS = test system: SNB-75 CNS
# SNB-19 CNS = test system: SNB-19 CNS
# U251 CNS = test system: U251 CNS
# PC-3 prostate = test system: PC-3 prostate
# SK-MEL-5 melanoma = test system: SK-MEL-5 melanoma
# UACC-62 melanoma = test system: UACC-62 melanoma
# LOX IMVI melanoma = test system: LOX IMVI melanoma
# SK-MEL-2 melanoma = test system: SK-MEL-2 melanoma
# EKVX NSCLC = test system: EKVX NSCLC
# SN12C renal = test system: SN12C renal
# UO-31 renal = test system: UO-31 renal
# TK-10 renal = test system: TK-10 renal
# ACHN renal = test system: ACHN renal
# CAKI-1 renal = test system: CAKI-1 renal
# A498 renal = test system: A498 renal
# CCRF-CEM leukemia = test system: CCRF-CEM leukemia
# MOLT-4 leukemia = test system: MOLT-4 leukemia
# SK-MEL-28 melanoma = test system: SK-MEL-28 melanoma
smiles,measurement,setting,value
COc1cc(Nc2nc3ccccc3nc2NS(=O)(=O)c2ccc(NC(=O)c3ccc(C)c(OC)c3)cc2)cc(OC)c1,growth,HCT-15 colon,60.3% (inactive) and 13.4% (inactive)
same,growth,SNB-75 CNS,32% (inactive) and -34.7% (active)
same,growth,SNB-19 CNS,68.2% (inactive) and 39.1% (inactive)
same,growth,U251 CNS,55.4% (inactive) and 21.5% (inactive)
same,growth,PC-3 prostate,21.5% (inactive) and 11.1% (inactive)
same,growth,SK-MEL-5 melanoma,85.3% (inactive) and -25.7% (active)
same,growth,UACC-62 melanoma,56.4% (inactive) and -32.5% (active)
same,growth,LOX IMVI melanoma,52.7% (inactive) and 2.52% (active)
same,growth,SK-MEL-2 melanoma,45.7% (inactive)
same,growth,EKVX NSCLC,40.1% (inactive) and 8.65% (active)
same,growth,SN12C renal,49.1% (inactive) and 14.8% (inactive)
same,growth,UO-31 renal,12.2% (inactive) and -20% (active)
same,growth,TK-10 renal,54.1% (inactive) and -35.5% (active)
same,growth,ACHN renal,53.1% (inactive) and 1.39% (active)
same,growth,CAKI-1 renal,62.2% (inactive) and -11.6% (active)
same,growth,A498 renal,18.9% (inactive) and -44.3% (active)
same,growth,CCRF-CEM leukemia,20% (inactive)
same,growth,MOLT-4 leukemia,37.5% (inactive) and 7.47% (active)
COc1ccc2cc3[n+](cc2c1OC)CCc1cc2c(cc1-3)OCO2,growth,HCT-15 colon,105% (inactive) and 93.4% (inactive)
same,growth,SNB-75 CNS,85.5% (inactive) and 81% (inactive)
same,growth,U251 CNS,25.2% (inactive) and 28.7% (inactive)
same,growth,PC-3 prostate,60.1% (inactive) and 60.6% (inactive)
same,growth,SK-MEL-5 melanoma,7.33% (active) and 24.3% (inactive)
same,growth,UACC-62 melanoma,54.8% (inactive) and 64.9% (inactive)
same,growth,LOX IMVI melanoma,83.6% (inactive) and 86.5% (inactive)
same,growth,SK-MEL-28 melanoma,94% (inactive)
same,growth,SK-MEL-2 melanoma,90.7% (inactive) and 104% (inactive)
same,growth,EKVX NSCLC,26.3% (inactive) and 65.5% (inactive)
same,growth,SN12C renal,30.2% (inactive) and 49.2% (inactive)
same,growth,UO-31 renal,76.3% (inactive) and 84.2% (inactive)
same,growth,TK-10 renal,137% (inactive) and 98.3% (inactive)
same,growth,ACHN renal,91.2% (inactive)
same,growth,CAKI-1 renal,81.7% (inactive) and 89.8% (inactive)
same,growth,A498 renal,86.8% (inactive) and 90.8% (inactive)
same,growth,CCRF-CEM leukemia,70.8% (inactive) and 67% (inactive)
same,growth,MOLT-4 leukemia,66% (inactive) and 54.8% (inactive)
COc1cc(Oc2c(C)c(Cl)c(OC)c(Cl)c2OC)c2c(c1Cl)COC2=O,growth,UACC-62 melanoma,-38% [100 µM] (active) and -9.28% [100 µM] (active)
same,growth,TK-10 renal,20.3% [100 µM] (inactive) and 9.52% [100 µM] (active)
O=C(Nc1cccc(NC(=O)C(=O)C2CCC3=C(Sc4ccccc4N3)C2=O)n1)C(=O)C1CCC2=C(Sc3ccccc3N2)C1=O (stereo unspecified),growth,UACC-62 melanoma,50.7% [100 µM] (inactive) and -46.3% [100 µM] (active)
same,growth,TK-10 renal,103% [100 µM] (inactive) and 15.7% [100 µM] (inactive)
N=C1N=C(N)CS1,growth,SNB-75 CNS,92.1% (inactive)
same,growth,SNB-19 CNS,104% (inactive)
same,growth,PC-3 prostate,101% (inactive)
same,growth,SK-MEL-5 melanoma,98.4% (inactive)
same,growth,UACC-62 melanoma,100% (inactive)
same,growth,LOX IMVI melanoma,107% (inactive)
same,growth,SK-MEL-28 melanoma,109% (inactive)
same,growth,SK-MEL-2 melanoma,116% (inactive)
same,growth,SN12C renal,99.9% (inactive)
same,growth,UO-31 renal,93.2% (inactive)
same,growth,TK-10 renal,131% (inactive)
same,growth,ACHN renal,116% (inactive)
same,growth,CAKI-1 renal,96.5% (inactive)
same,growth,A498 renal,90.7% (inactive)
same,growth,CCRF-CEM leukemia,104% (inactive)
Cc1ccc(OCC2OC(n3cnc4c(Cl)nc(Cl)nc43)CC2Oc2ccc(C)cc2)cc1 (stereo unspecified),growth,UACC-62 melanoma,-90.8% [100 µM] (active) and -89.2% [100 µM] (active)
same,growth,TK-10 renal,72.8% [100 µM] (inactive) and -96.1% [100 µM] (active)
CCOC(=O)Nc1ccc2c(c1)/C(=N\NC(N)=S)c1ccccc1-2,growth,HCT-15 colon,22.1% (inactive) and 38.2% (inactive)
same,growth,SNB-75 CNS,70.2% (inactive) and 66.4% (inactive)
same,growth,U251 CNS,52.6% (inactive) and 48.8% (inactive)
same,growth,PC-3 prostate,42.5% (inactive) and 90.9% (inactive)
same,growth,SK-MEL-5 melanoma,38.1% (inactive) and 44.2% (inactive)
same,growth,UACC-62 melanoma,37.3% (inactive) and 51.3% (inactive)
same,growth,LOX IMVI melanoma,54.4% (inactive) and 58.4% (inactive)
same,growth,SK-MEL-28 melanoma,50% (inactive) and 75.4% (inactive)
same,growth,SK-MEL-2 melanoma,70.1% (inactive) and 93.2% (inactive)
same,growth,EKVX NSCLC,68.3% (inactive) and 70.8% (inactive)
same,growth,SN12C renal,73.3% (inactive) and 71.9% (inactive)
same,growth,UO-31 renal,68% (inactive) and 82.5% (inactive)
same,growth,TK-10 renal,82.2% (inactive) and 107% (inactive)
same,growth,ACHN renal,56.8% (inactive) and 68.7% (inactive)
same,growth,CAKI-1 renal,43% (inactive) and 73.4% (inactive)
same,growth,A498 renal,46.6% (inactive) and 65.5% (inactive)
same,growth,CCRF-CEM leukemia,19.9% (inactive) and 27.8% (inactive)
same,growth,MOLT-4 leukemia,46% (inactive) and 41.8% (inactive)
C=C1C2CCC3C4(C)CCCC(C)(C(=O)O)C4CCC3(C2)C1OC(=O)/C(C)=C/C (stereo unspecified),growth,UACC-62 melanoma,-47.9% [100 µM] (active) and 42.1% [100 µM] (inactive)
same,growth,TK-10 renal,27.3% [100 µM] (inactive) and 79.6% [100 µM] (inactive)
COC(=O)c1ccc(NC(=O)O/N=C(\Cl)C(C)C)cc1,growth,UACC-62 melanoma,-90.3% [100 µM] (active) and -100% [100 µM] (active)
same,growth,TK-10 renal,-100% [100 µM] (active)
C[N+](C)(C)CN1C(=O)c2ccccc2C1=O,growth,HCT-15 colon,103% (inactive)
same,growth,SNB-75 CNS,77.5% (inactive)
same,growth,U251 CNS,102% (inactive)
same,growth,PC-3 prostate,96.4% (inactive)
same,growth,SK-MEL-5 melanoma,102% (inactive)
same,growth,UACC-62 melanoma,101% (inactive)
same,growth,LOX IMVI melanoma,103% (inactive)
same,growth,SK-MEL-28 melanoma,98.6% (inactive)
same,growth,SN12C renal,100% (inactive)
same,growth,UO-31 renal,97.3% (inactive)
same,growth,ACHN renal,102% (inactive)
same,growth,CAKI-1 renal,94.4% (inactive)
same,growth,A498 renal,98.2% (inactive)
same,growth,CCRF-CEM leukemia,101% (inactive)
same,growth,MOLT-4 leukemia,94.2% (inactive)
COc1c2c(c3c(c1OC)c(=O)c1ccccc1n3C)OCO2,growth,UACC-62 melanoma,58.8% [100 µM] (inactive)
same,growth,TK-10 renal,74.8% [100 µM] (inactive)
CCOc1ccc(Nc2c3ccccc3nc3ccccc23)cc1,growth,HCT-15 colon,91.1% (inactive) and 17.4% (inactive) and 22% (inactive)
same,growth,SNB-75 CNS,77.1% (inactive) and 38.2% (inactive) and 21.5% (inactive)
same,growth,SNB-19 CNS,91.1% (inactive) and 44.3% (inactive) and 35.2% (inactive)
same,growth,U251 CNS,86% (inactive) and 21.4% (inactive) and 28.1% (inactive)
same,growth,PC-3 prostate,90.6% (inactive) and 25.6% (inactive) and 39.5% (inactive)
same,growth,SK-MEL-5 melanoma,80.6% (inactive) and -65.9% (active) and 0.799% (active)
same,growth,UACC-62 melanoma,84.8% (inactive) and 18.9% (inactive) and 31.8% (inactive)
same,growth,LOX IMVI melanoma,94.5% (inactive) and 3.66% (active) and 11.5% (inactive)
same,growth,SK-MEL-2 melanoma,104% (inactive) and 34% (inactive) and 72.1% (inactive)
same,growth,EKVX NSCLC,42.8% (inactive) and 42.1% (inactive)
same,growth,SN12C renal,81.8% (inactive) and 20.6% (inactive) and 27.6% (inactive)
same,growth,TK-10 renal,93.3% (inactive) and 35.1% (inactive) and 32.7% (inactive)
same,growth,ACHN renal,84.9% (inactive) and -30.4% (active) and 6.25% (active)
same,growth,CAKI-1 renal,91.3% (inactive) and 6.56% (active) and -17% (active)
same,growth,A498 renal,73.5% (inactive) and 35.5% (inactive) and 72.8% (inactive)
same,growth,CCRF-CEM leukemia,99.8% (inactive) and 12.4% (inactive) and 4.91% (active)
same,growth,MOLT-4 leukemia,89.9% (inactive) and -2.2% (active) and -10.9% (active)
CC1=C(/C=C/C(C)=C/C=C/C(C)=C/C=N/NC(=S)NC(=S)N/N=C/C=C(C)/C=C/C=C(C)/C=C/C2=C(C)CCCC2(C)C)C(C)(C)CCC1,growth,HCT-15 colon,26.5% (inactive) and -6.65% (active)
same,growth,SNB-75 CNS,-4.78% (active) and -40% (active)
same,growth,SNB-19 CNS,36.2% (inactive) and 16.3% (inactive)
same,growth,U251 CNS,-61.8% (active) and -94.4% (active)
same,growth,PC-3 prostate,-1.77% (active) and -12.4% (active)
same,growth,SK-MEL-5 melanoma,-63% (active) and -96.5% (active)
same,growth,UACC-62 melanoma,-60% (active) and -75.5% (active)
same,growth,LOX IMVI melanoma,-100% (active) and -93.6% (active)
same,growth,SK-MEL-2 melanoma,-66.4% (active) and -84.6% (active)
same,growth,EKVX NSCLC,36% (inactive) and 25.5% (inactive)
same,growth,UO-31 renal,-36% (active) and -47.4% (active)
same,growth,TK-10 renal,-8.64% (active) and -42.5% (active)
same,growth,CAKI-1 renal,-37.9% (active) and -20.1% (active)
same,growth,A498 renal,23.6% (inactive) and -47.4% (active)
same,growth,CCRF-CEM leukemia,-16.5% (active) and -23.4% (active)
same,growth,MOLT-4 leukemia,-22.2% (active) and -41.2% (active)
CC1(c2ccc3ccccc3c2)CCC(=O)O1 (stereo unspecified),growth,HCT-15 colon,107% (inactive)
same,growth,SNB-75 CNS,100% (inactive)
same,growth,SNB-19 CNS,106% (inactive)
same,growth,U251 CNS,99.9% (inactive)
same,growth,PC-3 prostate,97.9% (inactive)
same,growth,SK-MEL-5 melanoma,105% (inactive)
same,growth,UACC-62 melanoma,95.7% (inactive)
same,growth,LOX IMVI melanoma,93.1% (inactive)
same,growth,SK-MEL-2 melanoma,86.6% (inactive)
same,growth,EKVX NSCLC,111% (inactive)
same,growth,SN12C renal,102% (inactive)
same,growth,UO-31 renal,81.1% (inactive)
same,growth,TK-10 renal,93.5% (inactive)
same,growth,ACHN renal,101% (inactive)
same,growth,CAKI-1 renal,100% (inactive)
same,growth,A498 renal,113% (inactive)
same,growth,CCRF-CEM leukemia,105% (inactive)
same,growth,MOLT-4 leukemia,95.2% (inactive)
CCOC(=O)c1cc(C)nc2c1c(=O)n(-c1ccccc1)c(=O)n2CCCCN1CCN(c2ncccn2)CC1,growth,UACC-62 melanoma,97.1% [100 µM] (inactive) and 82.3% [100 µM] (inactive)
same,growth,TK-10 renal,116% [100 µM] (inactive) and 111% [100 µM] (inactive)
COc1cc2c(cc1C1COc3cc4occc4cc3C1=O)OCO2 (stereo unspecified),growth,UACC-62 melanoma,62.1% [100 µM] (inactive) and 73.4% [100 µM] (inactive)
same,growth,TK-10 renal,88.2% [100 µM] (inactive) and 80.4% [100 µM] (inactive)
